# PubChem BioAssay (NCI)
# Values joined by “and” are separate entries in the source; they are usually repeats but may differ in a detail not shown here. Equal values may be shown once. This is part of a sample that, as a whole, favours compounds with a hit. Of some 79,000 tested, about 15% had one in any assay. More than one record can exist for a structure, and the calls need not agree. Active and inactive are the calls of the source. Rule as the data show it: active = growth inhibition above about 70%; inactive = the rest.
# Experiments:
# [1] = NCI Yeast Anticancer Drug Screen. Data for the rad50 strain (AID 155);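 also: 0% = growth of vehicle-only cultures of the same strain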; conditions: S. cerevisiae rad50 strain growth inhibition, stronger effect = higher value
# Procedure, shortened: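 Growth of the mutant yeast was measured after compound exposure and referenced to vehicle-treated cultures.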
# [2] = NCI Yeast Anticancer Drug Screen. Data for the mec2-1 strain (AID 157); conditions: S. cerevisiae mec2-1 strain, stronger effect = higher value
# Procedure, shortened: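 Cells of the genetically defined mec2-1 yeast strain are incubated with test compound. Inhibition of growth is calculated against vehicle-treated controls.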
# [3] = NCI Yeast Anticancer Drug Screen. Data for the sgs1 mgt1 strain (AID 161);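 also: 0% = growth of cultures given vehicle only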; conditions: S. cerevisiae sgs1 mgt1 strain, stronger effect = higher value
# Procedure, shortened: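 Genetically altered yeast, compound exposure, growth inhibition relative to vehicle.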
# [4] = NCI Yeast Anticancer Drug Screen. Data for the cln2 rad14 strain (AID 165);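 also: 0% = growth equal to vehicle treated cultures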; conditions: S. cerevisiae cln2 rad14 strain, stronger effect = higher value
# Procedure, shortened: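 The screen exposed genetically defined yeast (cln2 rad14) to test compounds and scored growth inhibition relative to vehicle-treated controls.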
# [5] = NCI Yeast Anticancer Drug Screen. Data for the bub3 strain (AID 167); conditions: S. cerevisiae bub3 mutant strain, stronger effect = higher value
# Procedure, shortened: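 Whole-cell yeast assay. The mutant strain was incubated with compounds, and growth inhibition was determined by comparison with vehicle-treated cells.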
# [6] = NCI Yeast Anticancer Drug Screen. Data for the mlh1 rad18 strain (AID 175); conditions: S. cerevisiae mlh1 rad18 strain growth inhibition, stronger effect = higher value
# Procedure, shortened: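 Compound-treated yeast growth, normalised to vehicle controls. Strain bears defined DNA repair mutations.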
# [7] = at 5.0 µM (retest, dose inferred, filed as 0.5)
# [8] = at 50.0 µM (retest, dose inferred, filed as 5.0)
SMILES,"growth inhibition [1, 7]","growth inhibition [1, 8]",growth inhibition ([1]; at 50.0 µM),"growth inhibition [2, 7]","growth inhibition [2, 8]",growth inhibition ([2]; at 50.0 µM),"growth inhibition [3, 7]","growth inhibition [3, 8]",growth inhibition ([3]; at 50.0 µM),"growth inhibition [4, 7]","growth inhibition [4, 8]",growth inhibition ([4]; at 50.0 µM),"growth inhibition [5, 7]","growth inhibition [5, 8]",growth inhibition ([5]; at 50.0 µM),"growth inhibition [6, 7]","growth inhibition [6, 8]",growth inhibition ([6]; at 50.0 µM)
CCCCCCCCCCCC(=O)CN1CCOCC1,34% (inactive),99% (active),98.9% (active),25% (inactive),100% (active),99.8% (active),47% (inactive),99% (active),61.9% (inactive),39% (inactive),99% (active),97.8% (active),87% (active),99% (active),99.7% (active),31% (inactive),99% (active),99.2% (active)
CCCCCCCCCCCCCCCCOP(=O)(O)OCC(NC(C)=O)C(=O)O (configuration not stated),-2% (inactive),100% (active),99.2% (active),17% (inactive),100% (active),99.5% (active),4% (inactive),95% (active),99.3% (active),37% (inactive),99% (active),99.3% (active),1% (inactive),97% (active),99.5% (active),-1% (inactive),99% (active),99.4% (active)
Cc1ccc(S(=O)(=O)C23C(N=NC2(C)C)C3(C)C)cc1 (configuration not stated),10% (inactive),3% (inactive),-4.7% (inactive),4% (inactive),-3% (inactive),-10.6% (inactive),-16% (inactive),4% (inactive),1.25% (inactive),8% (inactive),15% (inactive),-39.9% (inactive),15% (inactive),-2% (inactive),-45.8% (inactive),-1% (inactive),-16% (inactive),8.4% (inactive)
ClCCCN(CCCCl)c1ccc(C=Nc2cccc(Cl)c2)cc1,16% (inactive),89% (active),91.3% (active),-4% (inactive),8% (inactive),-1.2% (inactive),24% (inactive),90% (active),92.8% (active),8% (inactive),88% (active),86.2% (active),-4% (inactive),-14% (inactive),-13% (inactive),17% (inactive),89% (active),78.5% (active)
c1ccc2c(c1)CC1=C(O2)c2ccccc2OC1,-2% (inactive),48% (inactive),37.5% (inactive),2% (inactive),78% (active),39.5% (inactive),5% (inactive),76% (active),42.7% (inactive),-3% (inactive),22% (inactive),46.1% (inactive),4% (inactive),80% (active),53% (inactive),6% (inactive),89% (active),92.1% (active)
N=S(c1ccccc1[N+](=O)[O-])c1ccccc1[N+](=O)[O-],13% (inactive) and 8% (inactive),4% (inactive) and 52% (inactive),68.2% (inactive) and 54.1% (inactive),2% (inactive) and 7% (inactive),15% (inactive) and 53% (inactive),17.4% (inactive) and 22.4% (inactive),-24% (inactive) and 32% (inactive),39% (inactive) and 77% (active),69.5% (inactive) and 75.5% (active),8% (inactive) and 6% (inactive),9% (inactive) and 49% (inactive),25.3% (inactive) and 61.9% (inactive),-7% (inactive) and 2% (inactive),-6% (inactive) and 73% (active),36.9% (inactive) and 26.8% (inactive),-14% (inactive) and 20% (inactive),-1% (inactive) and 83% (active),79.8% (active) and 76.3% (active)
COc1ccc2c(c1)C(Cc1ccc(Oc3ccc(CC4c5cc(OC)ccc5CC[N+]4(C)C)cc3)cc1)[N+](C)(C)CC2 (configuration not stated),-12% (inactive),62% (inactive),96.8% (active),-6% (inactive),51% (inactive),97.2% (active),-7% (inactive),91% (active),99.2% (active),-4% (inactive),54% (inactive),72% (active),-3% (inactive),82% (active),84.7% (active),-10% (inactive),95% (active),98.8% (active)
O=C(/C(=C\c1ccc(Cl)c(Cl)c1)c1ccccc1)c1ccc(O)cc1,51% (inactive),91% (active),94% (active),39% (inactive),95% (active),93.9% (active),48% (inactive),93% (active),94.1% (active),42% (inactive),93% (active),92.2% (active),43% (inactive),94% (active),91.8% (active),54% (inactive),92% (active),93.2% (active)
O=C(/C=C/c1ccc(Cl)cc1)NC1C=Nc2ccc([N+](=O)[O-])cc2NC1=O (configuration not stated),32% (inactive),94% (active),95.8% (active),-27% (inactive),93% (active),96.5% (active),29% (inactive),93% (active),96.6% (active),13% (inactive),93% (active),92.5% (active),0% (inactive),92% (active),92.3% (active),13% (inactive),88% (active),97.2% (active)
O=C1/C(=C/c2ccc(Cl)cc2)CNC/C1=C\c1ccc(Cl)cc1,83% (active) and 48% (inactive),79% (active) and 71% (active),76.7% (active) and 86.2% (active),76% (active) and 48% (inactive),87% (active) and 78% (active),81.8% (active) and 89.5% (active),88% (active) and 58% (inactive),88% (active) and 91% (active),87.2% (active) and 86.7% (active),69% (inactive) and 44% (inactive),85% (active) and 73% (active),83.8% (active) and 83.5% (active),90% (active) and 46% (inactive),85% (active) and 95% (active),79.9% (active) and 85.3% (active),91% (active) and 66% (inactive),75% (active) and 88% (active),81.2% (active) and 79.2% (active)
COC(=O)[C@]1(C)CCC[C@]2(C)c3ccc(C(C)C)cc3CC[C@@H]12,0% (inactive),40% (inactive),-12.8% (inactive) and 98.4% (active),6% (inactive),97% (active),3.05% (inactive) and 99.1% (active),-8% (inactive),74% (active),13.8% (inactive) and 99% (active),0% (inactive),41% (inactive),-19.3% (inactive) and 99% (active),1% (inactive),43% (inactive),-31.1% (inactive) and 99.2% (active),-1% (inactive),66% (inactive),10.1% (inactive) and 99% (active)
CN(C)Cc1c(O)ccc2ccccc12,2% (inactive),89% (active),-32.9% (inactive) and 45% (inactive),1% (inactive),98% (active),-33% (inactive) and 90.2% (active),2% (inactive),97% (active),-52.2% (inactive) and 43.4% (inactive),-6% (inactive),96% (active),-18.8% (inactive) and 85.1% (active),0% (inactive),97% (active),-32.4% (inactive) and 23.8% (inactive),2% (inactive),99% (active),-32.2% (inactive) and 39.2% (inactive)
O[Si](c1ccccc1)(c1ccccc1)c1ccccc1.O[Si](c1ccccc1)(c1ccccc1)c1ccccc1.O[Si](c1ccccc1)(c1ccccc1)c1ccccc1.[O]=[V],58% (inactive),64% (inactive),62.1% (inactive),37% (inactive),50% (inactive),67% (inactive),46% (inactive),58% (inactive),70.3% (active),15% (inactive),31% (inactive),27.1% (inactive),63% (inactive),62% (inactive),43.4% (inactive),53% (inactive),58% (inactive),72.6% (active)
CCCCCCCCCCCCCCCCBr,-1% (inactive),0% (inactive),99.5% (active),-2% (inactive),0% (inactive),99.7% (active),-2% (inactive),8% (inactive),99.3% (active),4% (inactive),1% (inactive),98.8% (active),-2% (inactive),-3% (inactive),99.5% (active),6% (inactive),-5% (inactive),99.2% (active)
